Compounds with a hit are over-represented: about 0.44% of the library has one in this group of screens.
JMJD2C inh – inhibitors of human GASC-1 (JMJD2C) demethylase; GST-JMJD2C(1-420) H3K9me3 demethylation, DELFIA europium; AID 2099; inhibition, % at 2.35 µM; actives 0.069% (n = 330,000); Q9H3R0;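 active = more than half of a compound's replicate wells show inhibition beyond 50%, single wells judged on their own value; inconclusive = some, but no more than half, of replicates pass 50% inhibition; inactive = no replicate passes 50% inhibition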;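 note: signal counts dimethyl H3K9 product captured on neutravidin plate; 0% = median of DMSO wells and 100% = 0.3 times that DMSO median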
ABCB6 inh 2 – blocks the human ABCB6 transporter; Q9NP58; K562-ABCB6 porphyrin accumulation, flow cytometry, 1 h; stronger effect = lower value; fluorescence ratio to DMSO, % at 10 µM; actives 0.19% (n = 360,000);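 active = fluorescence ratio to DMSO below 75%, the collection mean minus 3 SD; inconclusive = too few cells collected in the well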;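 note: signal is porphyrin accumulated inside mitochondria; 100% equals median channel fluorescence of DMSO control wells; lower ratio means ABCB6 inhibition with less porphyrin fluorescence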
VLA-4 inh – inhibition in a human VLA-4 binding assay | AID 2557 | actives 0.2% (n = 330,000) | VLA-4 expressing cells, ligand binding flow cytometry | inhibition, % (about 7 µM as worked out from the volumes in the protocol) | P13612; in the data active = inhibition above about 50%
PolyA inh – inhibitors of polyadenylation in S. cerevisiae; S. cerevisiae SKY197-pL101 polyadenylation reporter, beta-gal luminescence; efflux-impaired pdr1/pdr3 knockout yeast; score 100 = 6 SD above DMSO; activity score, % at 12 µM; actives 0.02% (n = 300,000); AID 1875;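 active = lowest replicate activity score at least 50, where 100 means six control SD above control mean; inconclusive = lowest score under 50 but half or more replicates reach 50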;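 note: yeast exposed to compound for 9 h at 30 °C; higher score means more reporter readthrough which indicates perturbed polyadenylation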
VLA-4 mod pick – human VLA-4 allosteric modulation in cherry picked compounds. AID 2813. U937 cells, HUTS-21 LIBS mAb binding, flow cytometry; LDV ligand present at threefold Kd. actives 2% (n = 1,300). inhibition, % at 6.7 µM. shares compounds with VLA-4 inh; in the data active = inhibition above about 40%;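 note: 0% = ligand without compound and 100% = no ligand background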
* hit, by the source's call; ? = inconclusive; nt = not tested or not shown.

SMILES	JMJD2C inh	ABCB6 inh 2	VLA-4 inh	PolyA inh	VLA-4 mod pick
CCN(CC(=O)Nc1ccc(S(=O)(=O)N2CCOCC2)cc1)Cc1ccccc1	-3	98	-4	10	nt
Cc1cccc(NC(=O)c2ccc3nc(N4CCOCC4)sc3c2)c1C	25	95	3	-1	nt
O=c1cc(C(F)(F)F)nc(-n2[nH]c3c(c2=O)CCCC3)[nH]1	2	97	50*	21	-5
COCCn1c(Cc2ccccc2)nnc1SCc1ccc([N+](=O)[O-])cc1	-3	88	41	3	5
N#CC(C#N)=C1c2cc(S(N)(=O)=O)ccc2-c2ccc(S(N)(=O)=O)cc21	nt	84	nt	nt	nt
Cc1cccc(C)c1OCCOC(=O)c1ccc(S(=O)(=O)N2CCCC2)cc1	nt	97	nt	nt	nt
COc1ccc(CNC(=O)C2CCN(S(C)(=O)=O)CC2)c(OC)c1	17	99	53*	-3	1
COc1ccc(-n2c(Cc3cc(=O)[nH]c(=O)[nH]3)nnc2SCC(=O)Nc2ccccc2)cc1	2	102	-28	-4	nt
COCc1cc(C)nc(N2CCN(Cc3ccccc3)CC2)c1C#N	0	91	22	11	nt
COc1cccc(CNC(=O)Nc2cccs2)c1	6	101	92*	12	-1
O=S(=O)(NCC1CCCO1)c1cc(Cl)ccc1Cl (stereo not drawn)	-6	103	16	17	nt
Nc1nc(Nc2ccccc2)nc2c1ncn2[C@@H]1O[C@H](CO)[C@@H](O)[C@H]1O	-6	93	56*	-6	14
CCOC(=O)Nc1nnc(CCc2ccccc2)s1	3	103	4	3	nt
COCCNC(=O)c1ccc(S(=O)(=O)N2CCCc3ccccc32)cc1	6	98	-10	6	6
CCOCCCNC(=O)/C(C#N)=C/c1ccc(Cl)c([N+](=O)[O-])c1	0	98	59*	-11	36
COc1ccc(CNC(=O)Nc2cccs2)cc1OC	12	104	-9	-6	nt
COc1cccc(N2CCN(C(=O)c3cccc(NC4=NC5CS(=O)(=O)CC5S4)c3)CC2)c1 (stereo not drawn)	-5	93	-40	3	0
Cc1ccc(S(=O)(=O)N(CCC(=O)NCc2ccc(S(N)(=O)=O)cc2)c2ccccc2)cc1	nt	97	nt	nt	nt
COc1ccc(OC)c(/C=N/NC(=O)CCc2n[nH]c(=O)[nH]c2=O)c1	3	101	-17	6	nt
O=C(NCCc1ccc(F)cc1)C1CCN(C(=O)Nc2ccccc2)CC1	5	96	58*	nt	0
COc1cccc(C(=O)N/N=c2\sc3ccccc3n2C)c1	0	95	37	20	nt
O=P(O)(O)c1ccccc1OCCCCCOc1ccccc1P(=O)(O)O	4	92	17	18	nt
Cc1c(NC(C)c2cc(Cl)ccc2O)c(=O)n(-c2ccccc2)n1C (stereo not drawn)	10	101	-8	1	nt
Cc1cccc(Oc2ncccc2[N+](=O)[O-])c1C	nt	98	nt	nt	nt
Cc1ccc(NS(=O)(=O)c2ccc(-c3cnc(C4CC4)o3)cc2)c(C)c1	-4	111	55*	-19	47*
SMILES	JMJD2C inh	ABCB6 inh 2	VLA-4 inh	PolyA inh	VLA-4 mod pick
COc1ccc(-c2sc3cc4c(cc3c2-c2ccc(OCCN3CCCCC3)cc2)OCO4)cc1	nt	98	nt	nt	0
CCCNC(=S)Nc1ccc(Cl)cc1Cl	5	98	-1	16	nt
Cc1ccc(S(=O)(=O)NCCC(=O)NC2CCCCCC2)cc1C	0	100	-1	nt	nt
COc1ccc2c(C)cc(SCC(=O)Nc3c(C)n(C)n(-c4ccccc4)c3=O)nc2c1	42	106	94*	29	13
Clc1ccc(-c2ccc(/C=N/Nc3cc(N4CCOCC4)nc(N4CCOCC4)n3)o2)cc1	5	107	-13	-5	nt
N#Cc1c(SCC(=O)O)nc(-c2ccccc2)c2c1CCCC2	17	102	94*	11	0
Cc1nc2ccc(NC(=O)COc3ccccc3[N+](=O)[O-])cc2s1	-23	99	-5	-9	nt
COC(=O)c1ccc(C)c(NC(=O)c2ccc(Cl)c([N+](=O)[O-])c2)c1	2	95	54*	5	-15
O=C(c1cc(-c2cccs2)nc2ccccc12)N1CCN(S(=O)(=O)c2cccc(F)c2)CC1	-1	95	91*	-11	0
